Source: PubChem BioAssay (Tox21)
Inconclusive results are not listed. A number with no mark means an inactive call. Calls come from the whole dose curve; as a rule, active = well fitted activation curve with a large enough effect in the signal ratio in the repeat runs (not every such curve was filed as active); inconclusive = weak or mixed curves, or effect the other way; inactive = flat fitted curve, though single readings scatter; the % refers to the signal ratio.

Experiment: qHTS assay to identify small molecule agonists of the endoplasmic reticulum stress response signaling pathway (AID 1159516)
Settings: ESRE-bla HeLa, ER stress beta-lactamase reporter, 5 h; series mostly up to 61 µM; activation: at the top concentration
Outline: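 Beta-lactamase expression from the ER stress response element in HeLa reporter cells is quantified with the LiveBLAzer B/G FRET substrate, read at 405 nm excitation after 2 hr at room temperature, following 5 hr compound treatment at 37 C.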
% is set by controls: 0 for no effect and ±100 for the full control effect.

Q: With NS(=O)(=O)c1ccccc1OC(F)(F)F as the compound, how does the “activation” value read?
A: The value was -1.81%.

Q: For C[C@@H]1C[C@H]2[C@@H]3C[C@H](F)C4=CC(=O)C=C[C@]4(C)[C@@]3(F)[C@@H](O)C[C@]2(C)[C@@]1(O)C(=O)CO, which “activation” value is on record?
A: The value was 0.261%.

Q: For CCOC(=O)CC#N, which “activation” value is on record?
A: Its value is -0.0066%.

Q: For CC(=O)OCC(=O)[C@@]1(O)[C@H](OC(C)=O)C[C@H]2[C@@H]3CCC4=CC(=O)C=C[C@]4(C)[C@@]3(F)[C@@H](O)C[C@@]21C, which “activation” value is on record?
A: The value was -0.379%.

Q: With COCCOCCOCCOC as the compound, how does the “activation” value read?
A: The value was 2.25%.

Q: Which “activation” value does the source give for C=COCCOCCOC=C here?
A: Its value is 1.39%.

Q: For BrC/C=C/CBr, which “activation” value is on record?
A: Its value is 0.847% [at 28.5 µM].

Q: For C[N+](C)(C)CC(O)CCl (configuration not stated), which “activation” value is on record?
A: The value was -1.02% [at 78.8 µM].

Q: For CCCCCCCCCCCCC, which “activation” value is on record?
A: Its value is 1.35%.

Q: Which “activation” value does the source give for CCCCC[Si](OCC)(OCC)OCC here?
A: Its value is 0.276%.

Q: Which “activation” value does the source give for C/C=C(\C)C(=O)OCC/C=C\CC here?
A: Its value is -1.9%.

Q: Which “activation” value does the source give for CNC(=O)NC here?
A: Its value is 1.01% [at 78.8 µM].

Q: With CC1CCC(C(C)(C)S)C(=O)C1 (configuration not stated) as the compound, how does the “activation” value read?
A: Its value is -1.98%.

Q: With CC(=O)N1CCN(c2ccc(O)cc2)CC1 as the compound, how does the “activation” value read?
A: Its value is -2.82%.

Q: Which “activation” value does the source give for O=S(=O)(O)CCO here?
A: Its value is -0.112% [at 78.8 µM].

Q: With FC(F)(F)c1ccc(Cl)cc1Cl as the compound, how does the “activation” value read?
A: Its value is -2.84%.

Q: For CCCCCCCCCCCCCC(=O)OC, which “activation” value is on record?
A: The value was 1.14%.

Q: With CCCCOC(=O)C(=O)OCCCC as the compound, how does the “activation” value read?
A: Its value is 1.76%.

Q: Which “activation” value does the source give for Nc1nc(=O)n([C@@H]2O[C@H](CO)[C@@H](O)[C@@H]2F)cc1I here?
A: The value was -0.0527%.

Q: For C[C@H]1O[C@H](O[C@H]2[C@H](O)[C@@H](O)[C@@H](O[C@H]3[C@H](O)[C@@H](O)[C@H](O)O[C@@H]3CO)O[C@@H]2CO)[C@H](O)[C@@H](O)[C@@H]1N[C@H]1C=C(CO)[C@@H](O)[C@H](O)[C@H]1O, which “activation” value is on record?
A: The value was 2.47%.

Q: Which “activation” value does the source give for CC(=O)Nc1ccc(C)cc1 here?
A: Its value is -0.402%.

Q: Which “activation” value does the source give for C=CC(C)(O)CC/C=C(\C)CC (configuration not stated) here?
A: Its value is 1.17%.
